Inconclusive results are not listed. Active and inactive are the calls of the source. The call rests on the fitted dose curve; in most records, active means well fitted inhibition curve with a large enough effect; inconclusive means small, poorly fitted or top-dose-only effect; inactive means flat fitted curve, though single readings scatter.
Key:
[1] = qHTS profiling for inhibitors of Plasmodium falciparum proliferation (AID 504749); further: nearly all actives have a fitted effect of over 60% in size;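 on activity, negative = inhibition: 0% = DMSO vehicle and full inhibition = artemisinin control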; details: P. falciparum in erythrocytes, SYBR Green DNA, 72 h
Procedure, shortened: (§1)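 SYBR Green fluorescence of parasite DNA, read after lysis and overnight dark incubation, measured growth over 72 h in erythrocyte culture at 0.3% parasitemia and 2.5% hematocrit. Data normalised to DMSO and 0.29 uM artemisinin, with plate-drift correction.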

3D7 = experiment: as above; details: P. falciparum in erythrocytes, SYBR Green DNA, 72 h; series mostly up to 28.7 µM
Procedure, shortened: as §1

7G8 = experiment: as above; details: P. falciparum in erythrocytes, SYBR Green DNA, 72 h; series mostly up to 28.7 µM
Procedure, shortened: as §1

AA1029 = experiment: as above; details: P. falciparum in erythrocytes, SYBR Green DNA, 72 h; series mostly up to 28.7 µM
Procedure, shortened: as §1

AS120 = experiment: as above; details: P. falciparum in erythrocytes, SYBR Green DNA, 72 h; series mostly up to 28.7 µM
Procedure, shortened: as §1

ATS189 = experiment: as above; details: P. falciparum in erythrocytes, SYBR Green DNA, 72 h; series mostly up to 28.7 µM
Procedure, shortened: as §1

ATS95 = experiment: as above; details: P. falciparum in erythrocytes, SYBR Green DNA, 72 h; series mostly up to 28.7 µM
Procedure, shortened: as §1

C2A = experiment: as above; details: P. falciparum in erythrocytes, SYBR Green DNA, 72 h; series mostly up to 28.7 µM
Procedure, shortened: as §1

CP185 = experiment: as above; details: P. falciparum in erythrocytes, SYBR Green DNA, 72 h; series mostly up to 28.7 µM
Procedure, shortened: as §1

CP191 = experiment: as above; details: P. falciparum in erythrocytes, SYBR Green DNA, 72 h; series mostly up to 28.7 µM
Procedure, shortened: as §1

CP194 = experiment: as above; details: P. falciparum in erythrocytes, SYBR Green DNA, 72 h; series mostly up to 28.7 µM
Procedure, shortened: as §1

CP203 = experiment: as above; details: P. falciparum in erythrocytes, SYBR Green DNA, 72 h; series mostly up to 28.7 µM
Procedure, shortened: as §1

CP211 = experiment: as above; details: P. falciparum in erythrocytes, SYBR Green DNA, 72 h; series mostly up to 28.7 µM
Procedure, shortened: as §1

CP215 = experiment: as above; details: P. falciparum in erythrocytes, SYBR Green DNA, 72 h; series mostly up to 28.7 µM
Procedure, shortened: as §1

CP217 = experiment: as above; details: P. falciparum in erythrocytes, SYBR Green DNA, 72 h; series mostly up to 28.7 µM
Procedure, shortened: as §1

CP192 = experiment: as above; details: P. falciparum in erythrocytes, SYBR Green DNA, 72 h; series mostly up to 28.7 µM
Procedure, shortened: as §1

CP201 = experiment: as above; details: P. falciparum in erythrocytes, SYBR Green DNA, 72 h; series mostly up to 28.7 µM
Procedure, shortened: as §1

[2] = at 28.7 µM (top of the series), parasite line A
[3] = at 28.7 µM (top of the series), parasite line B
Potency means the concentration at half of the fitted maximal effect.

CCCN(CCc1cccs1)[C@H]1CCc2c(O)cccc2C1
active: Potency ([1]; parasite line B) 4.47 µM | Potency (3D7) 14.1 µM | Potency (7G8) 1 µM | Potency (AA1029) 5.01 µM | Potency (AS120) 7.08 µM | Potency (ATS189) 7.94 µM | Potency (ATS95) 7.94 µM | Potency (C2A) 11.2 µM | Potency (CP185) 11.2 µM | Potency (CP191) 10 µM | Potency (CP194) 13.5 µM | Potency (CP203) 6.75 µM | Potency (CP211) 10.7 µM | Potency (CP215) 15.1 µM | Potency (CP217) 11.2 µM

CN(C)CCOC(c1ccc(Cl)cc1)c1ccccn1 (stereo unspecified)
inactive: activity, negative = inhibition [1, 2] 5.62% | Potency (3D7) | Potency (C2A) | Potency (CP192) | Potency (CP211) | Potency (CP215)

NC1CCN(c2nc3c(cc2F)c(=O)c(C(=O)O)cn3-c2ccc(F)cc2F)C1 (stereo unspecified)
inactive: Potency (ATS189) | Potency (CP192)

Oc1ccc(Cl)cc1Cc1cc(Cl)ccc1O
active: Potency ([1]; parasite line B) 11.2 µM | Potency (7G8) 11.2 µM | Potency (AA1029) 10 µM | Potency (AS120) 7.08 µM
inactive: Potency (3D7) | Potency (C2A) | Potency (CP192) | Potency (CP194) | Potency (CP211)

CN1CCc2cccc3c2[C@H]1Cc1ccc(O)c(O)c1-3
active: Potency (3D7) 7.94 µM | Potency (7G8) 2.24 µM | Potency (AA1029) 8.91 µM | Potency (AS120) 7.94 µM | Potency (ATS95) 8.91 µM

CN1CCN(C2=Nc3ccccc3Sc3ccc(Cl)cc32)CC1
inactive: activity, negative = inhibition [1, 2] -8.05% | activity, negative = inhibition [1, 3] -25.1% | Potency (ATS189) | Potency (C2A) | Potency (CP185) | Potency (CP192) | Potency (CP211)

CN(CCCN1c2ccccc2CCc2ccccc21)CC(=O)c1ccc(Cl)cc1
active: Potency (7G8) 1.41 µM | Potency (AA1029) 7.94 µM | Potency (AS120) 12.6 µM | Potency (ATS95) 10 µM | Potency (CP217) 11.2 µM
inactive: Potency (C2A) | Potency (CP192) | Potency (CP201)

CCCCCCCCCCCCOCCOCCOCCOCCOCCOCCOCCOCCOCCO
inactive: activity, negative = inhibition [1, 3] -26% | Potency (AA1029) | Potency (CP192) | Potency (CP194) | Potency (CP201) | Potency (CP203) | Potency (CP211) | Potency (CP215)
active: Potency (7G8) 12.6 µM

CCN(CC)CCOc1ccc2c(c1)C(=O)c1cc(OCCN(CC)CC)ccc1-2
active: Potency (7G8) 7.94 µM | Potency (ATS189) 11.2 µM | Potency (C2A) 10 µM | Potency (CP185) 12.6 µM

CO[C@]12C[C@@H](COC(=O)c3cncc(Br)c3)CN(C)[C@@H]1Cc1cn(C)c3cccc2c13
inactive: activity, negative = inhibition [1, 2] -17.9% | Potency (3D7) | Potency (CP185) | Potency (CP192) | Potency (CP194) | Potency (CP201) | Potency (CP211) | Potency (CP217)

CC(C)(Cc1c[nH]c2ccccc12)NCC(O)COc1ccccc1C#N (stereo unspecified)
inactive: Potency (CP192) | Potency (CP201) | Potency (CP215)
active: Potency (7G8) 8.91 µM | Potency (AA1029) 8.91 µM

CCNC(=O)/C=C/c1cccc(Br)c1
inactive: activity, negative = inhibition [1, 3] -15.2% | Potency (3D7) | Potency (7G8) | Potency (AA1029) | Potency (AS120) | Potency (ATS95) | Potency (C2A) | Potency (CP185) | Potency (CP192) | Potency (CP194) | Potency (CP201) | Potency (CP203) | Potency (CP211) | Potency (CP215) | Potency (CP217)

O=C(O)CCc1nc2ccccc2[nH]1
active: Potency (3D7) 0.0045 µM

O=C(CN1CCN(Cc2ccc3c(c2)OCO3)CC1)N1c2ccccc2Sc2ccccc21
active: Potency (7G8) 7.94 µM | Potency (AS120) 10 µM | Potency (ATS189) 8.91 µM | Potency (C2A) 11.2 µM | Potency (CP217) 11.2 µM
inactive: Potency (CP192) | Potency (CP201)

Cc1ccc2c(Br)cc(Br)c(O)c2n1
active: Potency ([1]; parasite line B) 12.6 µM | Potency (7G8) 7.08 µM | Potency (AS120) 8.91 µM | Potency (CP185) 10 µM | Potency (CP194) 13.5 µM | Potency (CP211) 15.1 µM | Potency (CP215) 9.53 µM | Potency (CP217) 10 µM

CC1=C(C(=O)O)N2C(=O)[C@@H](NC(=O)[C@H](N)c3ccccc3)[C@H]2SC1
inactive: activity, negative = inhibition [1, 2] 3.04% | Potency (3D7) | Potency (7G8) | Potency (AA1029) | Potency (AS120) | Potency (ATS189) | Potency (ATS95) | Potency (C2A) | Potency (CP185) | Potency (CP191) | Potency (CP192) | Potency (CP194) | Potency (CP201) | Potency (CP203) | Potency (CP211) | Potency (CP215) | Potency (CP217)

CC(C)[N+](C)(C)CC(O)COc1cccc2ccccc12 (stereo unspecified)
inactive: Potency (AS120) | Potency (ATS189) | Potency (ATS95) | Potency (CP201) | Potency (CP203) | Potency (CP217)

O=C(NC1CCN(CCc2c[nH]c3ccccc23)CC1)c1ccccc1
inactive: activity, negative = inhibition [1, 3] -5.78% | Potency (AS120) | Potency (ATS189) | Potency (ATS95) | Potency (C2A) | Potency (CP185) | Potency (CP192) | Potency (CP194) | Potency (CP201) | Potency (CP211) | Potency (CP215) | Potency (CP217)
active: Potency (7G8) 10 µM | Potency (CP191) 8.91 µM

COc1ccc(C(=O)c2ccccc2O)c(O)c1
active: Potency (7G8) 3.16 µM | Potency (AS120) 3.98 µM
inactive: activity, negative = inhibition ([1]; at 12.8 µM (top of the series), parasite line A) -29.2% | Potency (3D7) | Potency (AA1029) | Potency (ATS189) | Potency (ATS95) | Potency (C2A) | Potency (CP185) | Potency (CP192) | Potency (CP194) | Potency (CP201) | Potency (CP203) | Potency (CP211)

CN1CCN(c2c(F)cc3c(=O)c(C(=O)O)cn4c3c2SCC4)CC1
inactive: activity, negative = inhibition [1, 3] -29% | Potency (3D7) | Potency (CP192) | Potency (CP194) | Potency (CP201) | Potency (CP203)

Source: PubChem BioAssay (NCATS)
